Among the test systems are HCT-15 colon; HT29 colon; SNB-19 CNS; U251 CNS; PC-3 prostate; SK-MEL-5 melanoma; UACC-62 melanoma; LOX IMVI melanoma; SK-MEL-28 melanoma; SK-MEL-2 melanoma; EKVX NSCLC; SN12C renal; UO-31 renal; TK-10 renal; CCRF-CEM leukemia; MOLT-4 leukemia; SNB-75 CNS; ACHN renal; CAKI-1 renal; A498 renal.
What all share (test): NCI-60 one-dose screen, 48 h (100 = growth as untreated, 0 = no growth, -100 = all killed)
Common to all, as to conditions: 10 µM unless noted

Our source for the growth values is PubChem BioAssay (NCI).

Each structure is given as a SMILES string. Compounds without any hit were thinned out: in the full panel of roughly 83,000, 20% have a hit.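 A percent growth of 40 corresponds to 60% growth inhibition; 0 means no net growth; -100 means all cells died. Active threshold: below 10.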 Values without a mark were called inactive. Calls of active or inactive are those of the source.

Consider `N#Cc1ccc(-c2csc(Nc3ccc4nc5n(c(=O)c4c3)CCC5)n2)cc1`, for which the growth in the test with HCT-15 colon is 98.2%; with HT29 colon, 105%; in the test on SNB-19 CNS, 98.1%; with U251 CNS, 96%; with PC-3 prostate, 110%; with SK-MEL-5 melanoma, 97.4%. Further, the growth was 100% in the test with UACC-62 melanoma; 101% in the test on LOX IMVI melanoma; 104% with SK-MEL-28 melanoma; 95.4% in the test with SK-MEL-2 melanoma; 99% in the test with EKVX NSCLC; 104% with SN12C renal. Moreover, the growth with UO-31 renal was 100%; in the test with TK-10 renal it was 110%; in the test with CCRF-CEM leukemia, 51.8%; in the test on MOLT-4 leukemia, 92.8%.

As for `CO[C@H]1/C=C/O[C@@]2(C)Oc3c(C)c(O)c4c(O)c(c(/C=N/N5C(C)CN(Cc6ccc(C#N)cc6)CC5C)c(O)c4c3C2=O)NC(=O)/C(C)=C\C=C\[C@H](C)[C@H](O)[C@@H](C)[C@@H](O)[C@@H](C)[C@H](OC(C)=O)[C@@H]1C` (some centres undefined), the growth was 25% with HCT-15 colon; 26.4% in the test with HT29 colon; 56.7% in the test with SNB-75 CNS; 34.9% with U251 CNS; 13.1% in the test on PC-3 prostate; 5.17% (active) in the test on SK-MEL-5 melanoma. For the same compound, the growth in the test with UACC-62 melanoma was 3.13% (active); with LOX IMVI melanoma, 52.5%; in the test with SK-MEL-28 melanoma, 46.3%; in the test with SK-MEL-2 melanoma it was 61.2%; in the test on EKVX NSCLC it was 17.1%; in the test with SN12C renal, 39.4%. Moreover, the growth was 24.6% in the test on UO-31 renal; 19.7% with TK-10 renal; 26.3% with ACHN renal; 39.1% in the test with CAKI-1 renal; 20.5% with A498 renal; 12.1% with CCRF-CEM leukemia. Also, the growth with MOLT-4 leukemia is -2.17% (active).

With `COc1ccc(C(=O)COc2cccc(/C=C3\COc4ccc5ccccc5c4C3=O)c2)cc1`, the growth in the test on HCT-15 colon was 88.6%; with HT29 colon, 60.8%; in the test with SNB-75 CNS, -6.64% (active); with SNB-19 CNS, 66.9%; with PC-3 prostate, 48.2%; in the test on SK-MEL-5 melanoma, 67.6%. Also, the growth is 74.5% in the test on UACC-62 melanoma; 57.6% with LOX IMVI melanoma; 52.6% with SK-MEL-2 melanoma; 45.4% in the test on EKVX NSCLC; 68.6% in the test with SN12C renal; -29.5% (active) in the test on UO-31 renal. The growth was 143% in the test with ACHN renal; 71.9% with CAKI-1 renal; 88.8% in the test on A498 renal; 13.3% with CCRF-CEM leukemia; 44.4% in the test with MOLT-4 leukemia.

As for `O=C1/C(=C/c2cccc(Cl)c2)CCc2ccccc21`, the growth in the test on HCT-15 colon was 93.7%; in the test on HT29 colon, 91.2%; in the test with SNB-75 CNS, 72.5%; in the test on SNB-19 CNS it was 87.1%; in the test on PC-3 prostate, 89.7%; in the test on SK-MEL-5 melanoma it was 101%. For the same compound, the growth is 97.7% with UACC-62 melanoma; 90.9% in the test with LOX IMVI melanoma; 106% with SK-MEL-28 melanoma; 95.9% with SN12C renal; 76.1% in the test with UO-31 renal; 83.3% in the test with MOLT-4 leukemia.

As for `N#Cc1c(-c2ccccc2)cc(-c2ccccc2)n(CCC(=O)O)c1=O`, the growth in the test with HCT-15 colon was 29.7%; with HT29 colon it was 19.3%; in the test on SNB-19 CNS, 56.1%; in the test with U251 CNS, 38.2%; in the test on PC-3 prostate, 75.3%; in the test with SK-MEL-5 melanoma it was 3.86% (active). The growth in the test on UACC-62 melanoma is 32.3%; with LOX IMVI melanoma, 51%; in the test with SK-MEL-28 melanoma it was 57.3%; in the test with SK-MEL-2 melanoma, 9.85% (active); in the test with EKVX NSCLC, 76.8%; in the test with UO-31 renal, 63.1%. Moreover, the growth in the test on TK-10 renal was 75.6%; with ACHN renal, 67.1%; in the test with CAKI-1 renal, 46.4%; with CCRF-CEM leukemia it was 54.9%; with MOLT-4 leukemia it was 49.4%.

Take `O=C(c1ccc(Cl)cc1)c1ccc(Cl)cc1`: the growth in the test on HCT-15 colon was 113%; in the test with HT29 colon it was 102%; in the test on SNB-75 CNS, 112%; in the test with SNB-19 CNS, 109%; in the test with PC-3 prostate it was 110%; in the test on UACC-62 melanoma it was 103%. Moreover, the growth is 103% with LOX IMVI melanoma; 106% in the test with SK-MEL-28 melanoma; 108% in the test with EKVX NSCLC; 102% in the test on SN12C renal; 108% with UO-31 renal; 101% in the test on TK-10 renal. The growth was 123% in the test on ACHN renal; 115% in the test on CAKI-1 renal; 97.7% in the test with A498 renal; 88.6% with CCRF-CEM leukemia; 106% in the test with MOLT-4 leukemia.

With `CCOC(=O)N1CCC(N=C2CSc3nnc(-c4cc(C(F)(F)F)cc(C(F)(F)F)c4)n3N2)CC1`, the growth in the test on HCT-15 colon is 25.2%; in the test with HT29 colon it was -3.65% (active); in the test on SNB-19 CNS it was 58.2%; in the test on U251 CNS, 22.6%; in the test on PC-3 prostate, 2.55% (active); in the test on SK-MEL-5 melanoma, -67.5% (active). In addition, the growth was 32.6% in the test on UACC-62 melanoma; 16.5% in the test on LOX IMVI melanoma; 44.5% in the test on SK-MEL-28 melanoma; -22.5% (active) in the test with SK-MEL-2 melanoma; 28.5% in the test on SN12C renal; 34.2% with UO-31 renal. Further, the growth in the test on TK-10 renal is 14.9%; in the test on ACHN renal, 30.5%; in the test with CAKI-1 renal it was 55.2%; in the test with A498 renal, 22.4%; with CCRF-CEM leukemia, 6.9% (active); with MOLT-4 leukemia, -2.78% (active).

As for `COc1cc(C(=O)c2cc3c(cc2C)OCO3)cc(OC)c1OC`, the growth in the test with HCT-15 colon is 19.6%; in the test with HT29 colon it was 3.84% (active); in the test with SNB-75 CNS, 22.7%; in the test with SNB-19 CNS it was 50.7%; in the test on PC-3 prostate it was 18.1%; with SK-MEL-5 melanoma, 0.803% (active). Moreover, the growth was 32.7% in the test with UACC-62 melanoma; 19.7% in the test on LOX IMVI melanoma; 46.6% with SK-MEL-28 melanoma; 32.4% in the test on SN12C renal; 44.8% with UO-31 renal; 62.8% in the test with TK-10 renal. Also, the growth in the test with ACHN renal is 36.3%; in the test on CAKI-1 renal it was 13.5%; with A498 renal, -2.13% (active).

As for `O=C(Nc1cccc(Cl)c1)Nc1cccc(Cl)c1`, the growth with HCT-15 colon was 60.9%; with HT29 colon, 82.1%; in the test on SNB-75 CNS it was 94.7%; in the test with U251 CNS it was 63.5%; with PC-3 prostate it was 26.8%; in the test with SK-MEL-5 melanoma, 79.2%. Also, the growth was 43.7% in the test on UACC-62 melanoma; 89.1% in the test on LOX IMVI melanoma; 95% in the test with SK-MEL-28 melanoma; 114% in the test on SK-MEL-2 melanoma; 85.2% in the test with SN12C renal; 72.7% in the test with UO-31 renal. For the same compound, the growth in the test on TK-10 renal is 74.3%; in the test on ACHN renal, 59.2%; with CAKI-1 renal it was 78.2%; in the test on A498 renal, 59.5%; in the test with CCRF-CEM leukemia, 38.8%; in the test with MOLT-4 leukemia, 51.6%.
